From article PMC5540273 (PLoS ONE, 2017)

Tests used:
Conditions in all cases: concentration: 1 μM, replicates: in singlicate; n = 1
ERK4 = system: T1, ERK4
T1 construct: gene MAPK4

ERK5 = system: T2, ERK5
T2 construct: gene MAPK7

ERK8 = system: T3, ERK8
T3 construct: gene MAPK15

ERN1 = system: ERN1
FAK = system: T4, FAK
T4 construct: gene PTK2

FER = system: FER
FES = system: FES
FGFR1 = system: FGFR1
FGFR2 = system: FGFR2
FGFR3 = system: FGFR3
FGFR4 = system: FGFR4
FGR = system: FGR
FLT1 = system: FLT1
FLT3-autoinhibited = system: FLT3-autoinhibited
FLT3 = system: FLT3
FLT4 = system: FLT4
FRK = system: FRK
FYN = system: FYN
GAK = system: GAK
GCN2(Kin.Dom.2,S808G) = system: T5, GCN2(Kin.Dom.2,S808G)
T5 construct: gene EIF2AK4
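Also: KINOMEscan kinase panel screen.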

| SMILES | %Inh (ERK4) | %Inh (ERK5) | %Inh (ERK8) | %Inh (ERN1) | %Inh (FAK) | %Inh (FER) | %Inh (FES) | %Inh (FGFR1) | %Inh (FGFR2) | %Inh (FGFR3) | %Inh (FGFR4) | %Inh (FGR) | %Inh (FLT1) | %Inh (FLT3-autoinhibited) | %Inh (FLT3) | %Inh (FLT4) | %Inh (FRK) | %Inh (FYN) | %Inh (GAK) | %Inh (GCN2(Kin.Dom.2,S808G)) |
| --- | --- | --- | --- | --- | --- | --- | --- | --- | --- | --- | --- | --- | --- | --- | --- | --- | --- | --- | --- | --- |
| CC(C)(C)OC(=O)NC1CCCN(c2cc(-c3ccc4c(N)n[nH]c4c3)nc(N)n2)C1 (centres unmarked) [GSK2286096] | 23% | 29% | 0% | 7% | 0% | 0% | 0% | 0% | 4% | 22% | 14% | 4% | 9% | 0% | 0% | 0% | 2% | 26% | 42% | 0% |
| Fc1cccc(COc2ccc(Nc3ncnc4nn5ccccc5c34)cc2Cl)c1 [GW689066] | 0% | 0% | 0% | 0% | 0% | 16% | 0% | 0% | 12% | 3% | 0% | 4% | 20% | 0% | 0% | 0% | 0% | 0% | 0% | 0% |
| O=C(Nc1ccccc1)Nc1ccc(Oc2ccc3nccn3n2)cc1 | 0% | 1% | 14% | 100% | 0% | 0% | 0% | 0% | 8% | 15% | 63% | 19% | 51% | 0% | 25% | 6% | 0% | 0% | 0% | 16% |
| Cc1cccc(-c2nc(Nc3ccc4[nH]nnc4c3)c3ccccc3n2)n1 [GW867587] | 0% | 0% | 0% | 0% | 0% | 0% | 0% | 0% | 0% | 0% | 0% | 0% | 0% | 0% | 0% | 0% | 0% | 0% | 0% | 0% |
| CNc1nccc(-c2c(-c3ccc(F)cc3)ncn2CCCN2CCOCC2)n1 [SB-222516] | 2% | 0% | 14% | 0% | 6% | 12% | 7% | 26% | 0% | 0% | 0% | 10% | 1% | 14% | 15% | 5% | 0% | 0% | 0% | 0% |
| Clc1cc(Nc2ncnc3cc[nH]c23)ccc1OCc1ccccn1 | 27% | 13% | 6% | 47% | 8% | 1% | 22% | 5% | 8% | 17% | 4% | 24% | 0% | 5% | 7% | 0% | 15% | 0% | 3% | 0% |
| CCc1nc(-c2cccc(C)c2)c(-c2ccnc(NC(=O)c3ccccc3)c2)s1 | 2% | 9% | 0% | 23% | 0% | 0% | 32% | 11% | 0% | 0% | 0% | 35% | 0% | 1% | 0% | 8% | 0% | 0% | 33% | 0% |
